Source: PubChem
A selection: hits, their analogues and other compounds. The true share with any hit is near 19%.
TDP1 cell CPT: growth inhibition of DT40 Tdp1-/-;hTDP1 cells with camptothecin (screen for TDP1 inhibitors) | AID 686979 | Potency, µM (top dose mostly 46.2 µM), inactives show top-dose activity change, negative = growth inhibition, most hits filed as inhibitors | chicken DT40 Tdp1-/-;hTDP1 cells + 20 nM CPT, ATP luminescence, 48 h | 12% of 420,000 active; further: potency means the concentration at half of the fitted maximal effect; on the % scale 0 is the no-effect control and ±100 the full control effect; nearly all actives have a fitted effect of over 55% in size
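Chicken DT40 Tdp1-/- cells complemented with human TDP1, 400 cells/well, exposed to compounds plus 20 nM camptothecin for at least 48 h at 37 C; viability read as ATP content by CellTiter-Glo luminescence.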
DT40 TDP1 no CPT: qHTS for Inhibitors of human tyrosyl-DNA phosphodiesterase 1 (TDP1): qHTS in cells in absence of CPT; AID 686978, 2013; Potency, µM (series often up to 46.2 µM), inactives show at the highest dose activity change, negative = growth inhibition, hits mostly inhibitors; DT40 Tdp1-/- hTDP1 cells, no CPT, ATP luminescence, 48 h; 15% of 420,000 active; further: potency means the concentration at half of the fitted maximal effect; on the % scale 0 is the no-effect control and ±100 the full control effect; nearly all actives have a fitted effect of over 55% in size
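Growth of hTDP1-complemented DT40 Tdp1-knockout cells is measured by ATP luminescence after at least 48 hr compound exposure at 37 °C, with DMSO substituting for the 20 nM CPT used in the parallel screen.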
IL1B secr inh: blocks inflammasome-driven IL-1 beta release | THP-1 LPS/ATP IL-1B secretion, AlphaLISA, 16 h; active compounds read low | 4.7% of 360,000 active | activity change, % at 57.5 µM; in the data active means activity change below about -50%; inconclusive means mostly about -30% to -49%; further: on the % scale 0 is the no-effect control and ±100 the full control effect
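Secreted IL-1B measured by AlphaLISA bead assay after 16 h compound exposure of THP-1 cells; compounds (final up to 57.5 uM) added 1 h before LPS (250 ng/mL) and ATP (1.25 mM) stimulation; lower signal means less secretion.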
TGFb inhibitor: TGF-b pathway inhibition; HepG2 CAGA-GFP TGF-b/SMAD3 reporter, GFP fluorescence, 18 h; TGF-beta stimulated, 500 pg/mL final; Potency, µM (highest dose often 46.1 µM), without a hit: at the highest dose activity, negative = inhibition, hits mostly inhibitors; 1.2% of 410,000 active; AID 588855; further: potency means the concentration at half of the fitted maximal effect; on the % scale 0 is the no-effect control and ±100 the full control effect; nearly all actives have a fitted effect of over 65% in size
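Per well, imaged GFP fluorescence of HEPG2 CAGA-GFP cells gives the signal; cells get compound, then TGF-beta (500 pg/mL final), 18 h at 37 degrees C; %Activity versus -TGF-beta and +DMSO controls.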
HepG2 viability: HepG2 cytotoxicity, counter-screen for TGF-b inhibitors | Potency, µM (doses to about 46.1 µM), for inactives: at the top dose activity change, negative = cytotoxicity, most hits filed as cytotoxic | HepG2 CAGA-GFP viability, ATP luminescence, 18 h | 0.76% of 410,000 active; further: potency means the concentration at half of the fitted maximal effect
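HepG2 CAGA-GFP cells (1000/well, DMEM with 1% FBS) received compound, then TGF-beta at 500 pg/mL final, and were incubated 18 hours at 37 degrees C. Viability was read by CellTiter-Glo luminescence. Media-only wells were set as complete cell-killing and DMSO as no toxicity.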
TDP1 block: TDP1 (human) enzyme inhibition. Q9NUW8. 0.28% of 350,000 active. recombinant TDP1, AlphaScreen DNA substrate cleavage. AID 485290. Potency, µM (top dose mostly 130 µM), for inactives: top-dose activity change, negative = inhibition, hits mostly inhibitors; further: potency means the concentration at half of the fitted maximal effect; on the % scale 0 is the no-effect control and ±100 the full control effect; nearly all actives have a fitted effect of over 40% in size
Target sequence (Q9NUW8 whole entry, looked up): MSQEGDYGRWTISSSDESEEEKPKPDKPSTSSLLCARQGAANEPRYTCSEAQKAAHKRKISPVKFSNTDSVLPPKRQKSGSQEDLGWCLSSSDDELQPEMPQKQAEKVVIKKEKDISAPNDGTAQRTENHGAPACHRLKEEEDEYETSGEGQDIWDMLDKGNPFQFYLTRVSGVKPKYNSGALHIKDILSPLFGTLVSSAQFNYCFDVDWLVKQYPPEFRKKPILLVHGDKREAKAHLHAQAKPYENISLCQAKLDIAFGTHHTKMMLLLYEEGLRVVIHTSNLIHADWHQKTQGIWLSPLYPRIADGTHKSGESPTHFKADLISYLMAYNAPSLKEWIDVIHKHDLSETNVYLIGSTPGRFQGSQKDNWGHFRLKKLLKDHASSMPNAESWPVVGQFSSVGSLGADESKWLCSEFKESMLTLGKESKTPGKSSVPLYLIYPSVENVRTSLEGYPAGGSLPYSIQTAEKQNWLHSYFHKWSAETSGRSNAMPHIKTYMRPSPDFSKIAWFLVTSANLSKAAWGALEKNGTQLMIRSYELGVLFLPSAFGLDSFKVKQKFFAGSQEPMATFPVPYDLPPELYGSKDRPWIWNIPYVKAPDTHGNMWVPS
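Enzyme-compound mixtures sat 15 min at room temperature, followed by a 5 min reaction with 15 nM final substrate and 10 min with AlphaScreen beads. Recombinant human Tdp1 was used at 1 nM final.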
Numbers without * were called inactive; ? = inconclusive; / = no result shown; [ ] = dose if it differs, or a comment. Unless noted, the call rests on the fitted dose curve; in most records, active means well fitted curve in the direction sought with a large enough effect; inconclusive means small, poorly fitted or top-dose-only effect, or another doubt; inactive means no such curve, though single readings can be large; an effect the other way counts as inactive or inconclusive.

SMILES	TDP1 cell CPT	DT40 TDP1 no CPT	IL1B secr inh	TGFb inhibitor	HepG2 viability	TDP1 block
COc1ccccc1CCc1nnc(CCC(=O)N(C)Cc2ccncc2C)o1	-23%	?	-9	-13%	-5%	-5%
O=C(c1ccco1)N1CCN(C2CN(Cc3ccc([N+](=O)[O-])cc3)S(=O)(=O)C2)CC1 (centres undefined)	-9%	-15%	3	-1%	-10%	/
NS(=O)(=O)c1ccc(CCNC(=O)c2ccc3c(c2)N(Cc2ccccc2)CCS3)cc1	1%	-8%	22	3%	1%	4%
COc1ccc2cc3c(N)c(C(=O)NCc4ccco4)sc3nc2c1	?	?	-63*	0%	-34%	-3%
Cc1cc([N+](=O)[O-])c(C)cc1-c1ccc(/C=N/NC(=O)c2cccnc2)o1	16µM*	16µM*	-23	4%	-7%	5%
CCC(=O)N1N=C(c2c(-c3ccccc3)c3cc(Cl)ccc3[nH]c2=O)CC1c1ccco1 (centres undefined)	18µM*	23µM*	?	-23%	-63%	5%
COc1ccc(C(=O)Nc2c(N)nc[nH]c2=O)cc1	23%	-10%	23	-2%	-23%	/
COc1ccc(-c2nc3ccccc3c(=O)n2NC(=S)N(C)C)cc1	12µM*	12µM*	-9	9%	-2%	5%
O=C(Nc1ccn(Cc2ccc(Cl)cc2)n1)c1ccc2c(c1)OCO2	-22%	-7%	34	8%	-16%	0%
Cc1nc(NCc2ccc3c(c2)OCO3)c2oc3ccccc3c2n1	-21%	-26%	-52*	?	-30%	-7%[56.1 µM]
COc1ccc(OC)c(/C(O)=C/C(=O)C(=O)Nc2cc(C)cc(C)c2)c1	?	18µM*	53	1%	-22%	6%
COC(=O)c1scc(-c2ccc(C)cc2)c1S(=O)(=O)Nc1ccc(F)cc1F	-14%	-20%	/	?	-58%	8%
C[C@@]12CCC=C[C@H]1[C@H](c1ccc(F)c(/C=C/c3ccccc3)c1)N(Cc1ccccc1)C2=O	?	16µM*	7	?	-17%	0%
CCOC(=O)c1c(-c2ccc(C)o2)csc1NC(=O)CN1CCC(C(N)=O)CC1	?	?	-78*	?	0%	8%
CC(=O)N1CCN(CCS(=O)(=O)c2cc(Cl)ccc2Cl)CC1	?	?	-65*	-9%	4%	2%
O=C(c1ccc(CN2CCc3ccccc3C2)cc1)N1CCN(c2ccc(F)cc2)CC1	16µM*	13µM*	-63*	?	-7%	/
Cc1ccc(NC(=O)C2(C)CCN2Cc2csc3ccccc23)cc1 (centres undefined)	?	?	?	?	-40%	/
CCOC(=O)COc1ccc(CC)cc1C(=O)c1ccn2nc(-c3ccccc3)cc2n1	15µM*	23µM*	/	-4%	-8%	-1%
CCc1ccc(CNC(=O)c2ccc3nc(C(C)C)oc3c2)cc1	?	?	/	?	-39%	-2%
Cc1ccc(CN2CCSc3ccc(C(=O)NCCc4ccccc4)cc32)cc1	23µM*	23µM*	/	-14%	-4%	4%
O=C(NC(=S)Nc1ccc(N2CCOCC2)c(Cl)c1)c1cncc(Br)c1	-3%	-34%	14	?	5%	2%
Cc1ccc(-n2nc(CC#N)c(C#N)c2N)cc1	-5%	-20%	20	-9%	0%	3%
Cc1ccccc1OCCC(=O)OCC(=O)NC1CCS(=O)(=O)C1 (centres undefined)	-8%	19%	7	-28%	2%	/
COc1ccc(N=C2C(=S)N(c3ccc(OC)cc3)C(=NS(=O)(=O)c3ccccc3)N2c2ccccc2)cc1	1.5µM*	1.5µM*	-5	-8%	-4%	/
